Reference: PubChem BioAssay (NCI)
About 83,000 compounds went through this panel and 20% of them were active in at least one assay; those are over-represented in the sample as a whole.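 Interpretation: 100, growth as untreated; towards 0, rising growth inhibition; 0, no net growth; 0 to -100, cell death. Compounds scoring below 10 were considered active.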 A number with no mark means an inactive call. Activity calls are given as the source filed them.

Experiments:
Assay in all cases: NCI-60 one-dose screen, 48 h (100 = growth as untreated, 0 = no growth, -100 = all killed)
Details in all cases: 10 µM unless noted
HCT-15 colon = system: HCT-15 colon
HT29 colon = system: HT29 colon
SNB-75 CNS = system: SNB-75 CNS
SNB-19 CNS = system: SNB-19 CNS
U251 CNS = system: U251 CNS
PC-3 prostate = system: PC-3 prostate
SK-MEL-5 melanoma = system: SK-MEL-5 melanoma
UACC-62 melanoma = system: UACC-62 melanoma
LOX IMVI melanoma = system: LOX IMVI melanoma
SK-MEL-28 melanoma = system: SK-MEL-28 melanoma

Row | Compound | growth (HCT-15 colon) | growth (HT29 colon) | growth (SNB-75 CNS) | growth (SNB-19 CNS) | growth (U251 CNS) | growth (PC-3 prostate) | growth (SK-MEL-5 melanoma) | growth (UACC-62 melanoma) | growth (LOX IMVI melanoma) | growth (SK-MEL-28 melanoma)
1 | CCCCCCCCCCC(C(O)c1ccccc1)N1CCCCC1 (stereo not given) | 16.8% | -10.5% (active) | 63.1% | 43.7% | 28% | 25.7% | -94.3% (active) | -9.77% (active) | -30.5% (active) | -15.9% (active)
2 | CCCc1n(Cc2ccc3ccccc3n2)cc[n+]1Cc1ccc2ccccc2c1 | 82% | 3.72% (active) | -6% (active) | 7.24% (active) | 11.2% | 5.35% (active) | -91.9% (active) | -46.7% (active) | -63.8% (active) | 9.91% (active)
3 | Oc1c(-c2cc(C(F)(F)F)[nH]n2)cc(Cl)c(OCc2ccc(Cl)cc2)c1-c1ccc(Cl)c(C(F)(F)F)c1 | -11.5% (active) | 6.96% (active) | -17.6% (active) | 18.6% | 8.65% (active) | 4.7% (active) | -60.2% (active) | -17.3% (active) | 1.76% (active) | -19.9% (active)
4 | CCCN(CCC)CC(O)COc1ccccc1C(=O)Nc1ccccc1 (stereo not given) | 72.8% | 71.3% | 56.2% | 94.6% | 60.4% | 70.2% | 53.3% | 48.1% | 56.8% | 65.2%
5 | Oc1[nH]c2ccc(Cl)cc2c1/C=c1/ccc2c(c1)N=C(c1ccc(F)cc1)N=2 | 19.3% | 62.4% | 55.6% | 69% | 72% | 48.5% | 59.3% | 69% | 46.1% | 53.7%
6 | N#Cc1c(N)n(C2OC(CO)C(O)C2O)c2ncnc(N)c12 (stereo not given) | -4.45% (active) | 2.5% (active) | -37.5% (active) | 5.99% (active) | 15.2% | -13.5% (active) | -33.4% (active) | -49.6% (active) | -52.4% (active) | -60.9% (active)
7 | CCCCN(CCCC)CCCN=c1nc2c(c(N)n1-c1ccccc1)c(=S)n(-c1ccccc1)c(=S)n2-c1ccccc1 | -73.3% (active) | -63.3% (active) | -94.2% (active) | -87.4% (active) | -100% (active) | -70.8% (active) | -100% (active) | -99.4% (active) | -89.7% (active) | -100% (active)
8 | Cn1nc(C(F)(F)F)cc1-c1c[nH]c(OCc2ccc(Cl)cc2)c(-c2ccc(Cl)c(C(F)(F)F)c2)c1=O | 6.6% (active) | 5.99% (active) | -6.2% (active) | 21.1% | 8.33% (active) | 5% (active) | -63.9% (active) | -14.9% (active) | 7.07% (active) | 10.1%
9 | O=C(Nc1ccc(Cl)c(C(F)(F)F)c1)c1ccc(Nc2ccc(Cl)nn2)cc1 | 46.4% | 61.7% | 84.2% | 76.7% | 51.5% | 49.6% | 59.6% | 51.9% | 54.7% | 72.5%
10 | N#Cc1c(NN)n(C2OC(CO)C(O)C2O)c2ncnc(N)c12 (stereo not given) | 3.17% (active) | 4.15% (active) | 35.2% | 54.7% | 34.5% | 6.48% (active) | -67.5% (active) | -39.3% (active) | -4.81% (active) | -15.1% (active)
11 | CCSc1ccc([C@@H]2[C@@H](O)C(=O)N2c2cc(OC)c(OC)c(OC)c2)cc1 | 14.1% | 9.27% (active) | 85.8% | 35.5% | 21% | 28.1% | 0.317% (active) | 40.4% | 25.9% | 71%
12 | O=S(=O)(NCC[C@@H]1C[C@H]1c1ccc2ccccc2c1)c1ccc(C(F)(F)F)cc1 | 93.4% | 92.7% | 73.6% | 97.3% | 93.5% | 81.7% | 94.5% | 78.5% | 97.8% | 108%
13 | COc1cc2c(cc1OC)C(=O)OC2 | 119% | 109% | 78.7% | 113% | 106% | 125% | 99.4% | 97.6% | 109% | 147%
14 | C=CCn1c(SCC(=O)Nc2ccc(/C(C)=N\O)cc2)nnc1-c1cc(-c2ccccc2)nc2ccccc12 | 50.8% | 49.9% | 58.3% | 68.5% | 59.1% | 43.5% | 48.4% | 24.3% | -58.1% (active) | 86.7%
15 | COc1ccc(OC)c(Nc2nc(-c3c(C)nc4sccn34)cs2)c1 | 73.6% | 73.6% | 78.4% | 96.9% | 89.5% | 37.6% | 18.8% | 79.6% | 83.4% | 101%
16 | O=C1C=CC(=O)N1CO | 116% | 105% | 100% | 103% | 117% | 102% | 114% | 106% | 120% | 117%
17 | COc1ccc(-c2nc(-c3cc(OC)cc(OC)c3)[nH]c2-c2ccc(OC)cc2)cc1 | 45.3% | 17.3% | 86.1% | 61.2% | 45.6% | 27.5% | 14.9% | 37% | 61.3% | 67.4%
18 | CC(=O)[C@H]1CC[C@H]2[C@@H]3CC[C@H]4CC=CC[C@]4(C)[C@H]3CC[C@]12C | 89.8% | 79.4% | 74.1% | 98.1% | 102% | 58% | 98.8% | 79.9% | 95.4% | 89.1%
19 | CN(CCO)c1ccc(N2Cc3ccccc3OC3=C2C(=O)c2c(O)ccc(O)c2C3=O)cn1 | -83.6% (active) | -49% (active) | -13.7% (active) | 6.43% (active) | -24.8% (active) | -14.8% (active) | -94.9% (active) | -88.3% (active) | -86.6% (active) | -83.4% (active)
20 | c1ccc2c(Cc3csc4ccccc34)csc2c1 | 76.1% | 76.2% | 66.9% | 90.4% | 81.9% | 85.2% | 91% | 86.4% | 84.3% | 82.9%
